According to PubChem BioAssay AID1159580 (chemical genetic matrix, 2015):
Values joined by “and” are separate entries in the source; they are usually repeats but may differ in a detail not shown here. Equal entries are not always repeated. Among all 5,500 compounds or so, about 2,000 (36%) were called active. Another 18% or so got no clear call; they are omitted. No stated cut-off is given here; in the data, active means normalized growth mostly below about 0.91 (no sharp cut-off); inconclusive means no clear call, values can overlap the other calls; inactive means mostly above about 0.92. The list shows a part of the results.

Experiment: chemical genetic growth profiling, strain panel (AID 1159580);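 further: tested at 20 µM; growth read once vehicle control cultures reached saturation at 30 °C; 1 = growth at the plate median or of vehicle wells; lower values mean less growth of the strain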
Details: S. cerevisiae deletion strains, growth OD

Measured: normalized growth

CC1(C)CC2C1CCC1(C)OC1CCC2(C)O (centres undefined)
inactive: locus YAL013W, strain DEP1, active compounds read low 1.02 | locus YAL021C, strain ccr4, active compounds read low 1.01 | locus YAL026C, strain drs2, active compounds read low 1.05 | locus YAL030W, strain snc1, active compounds read low 1.03 | locus YBL061C, strain skt5, active compounds read low 1.04 | locus YBR009C, strain hhf1, active compounds read low 1.06 | locus YBR021W, strain FUR4, active compounds read low 1.01 | locus YBR023C, strain chs3, active compounds read low 1.05 | locus YBR171W, strain sec66, active compounds read low 1.06 | locus YBR229C, strain ROT2, active compounds read low 1 | locus YBR231C, strain swc5, active compounds read low 1.04 | locus YBR279W, strain paf1, active compounds read low 1.03 | locus YCL011C, strain gbp2, active compounds read low 1.04 | locus YCL016C, strain dcc1, active compounds read low 1.03 | locus YCL029C, strain bik1, active compounds read low 1.03 | locus YCL061C, strain MRC1, active compounds read low 1.04 | locus YCL069W, strain vba3, active compounds read low 1.04 | locus YCR088W, strain abp1, active compounds read low 1.04 | locus YDL005C, strain med2, active compounds read low 1.03 | locus YDL035C, strain GPR1, active compounds read low 1.03 | locus YDL040C, strain nat1, active compounds read low 1.03 | locus YDL074C, strain BRE1, active compounds read low 1.07 | locus YDL101C, strain DUN1, active compounds read low 1.03 | locus YDL185W, strain tfp1, active compounds read low 1.01 | locus YDL192W, strain arf1, active compounds read low 1.03 | locus YDR001C, strain nth1, active compounds read low 1.03 | locus YDR069C, strain doa4, active compounds read low 1.06 | locus YDR101C, strain arx1, active compounds read low 0.987 | locus YDR137W, strain rgp1, active compounds read low 1.07 | locus YDR159W, strain sac3, active compounds read low 1.11 | locus YDR162C, strain NBP2, active compounds read low 1.06 | locus YDR195W, strain ref2 1.01 | locus YDR297W, strain sur2, active compounds read low 1.05 | locus YDR318W, strain mcm21, active compounds read low 1.04 | locus YDR334W, strain swr1, active compounds read low 1.04 | locus YDR335W, strain msn5, active compounds read low 1.04 | locus YDR388W, active compounds read low 1.02 | locus YDR392W, strain spt3, active compounds read low 1.01 | locus YDR502C, strain sam2, active compounds read low 1.06 | locus YEL003W, strain gim4, active compounds read low 1.04 | locus YEL037C, strain rad23, active compounds read low 1.03 | locus YEL061C, strain CIN8 (second series), active compounds read low 1.03 | locus YEL061C, strain CIN8, active compounds read low 1.02 | locus YER015W, strain faa2, active compounds read low 1.04 | locus YER016W, strain bim1, active compounds read low 1.04 | locus YER110C, active compounds read low 1.01 | locus YER111C, strain swi4, active compounds read low 1.03 | locus YER155C, strain BEM2 (second series), active compounds read low 1.07 | locus YER155C, strain BEM2, active compounds read low 1.03 | locus YER167W, strain BCK2, active compounds read low 1.01 | locus YFR010W, strain ubp6, active compounds read low 1.05 | locus YGL078C, strain dbp3, active compounds read low 1.02 | locus YGL086W, strain mad1, active compounds read low 1.02 | locus YGL167C, strain pmr1, active compounds read low 1.03 | locus YGL173C, strain kem1, active compounds read low 1.06 | locus YGL227W, strain vid30, active compounds read low 1.03 | locus YGL240W, strain doc1, active compounds read low 1.04 | locus YGL248W, strain PDE1, active compounds read low 1.05 | locus YGL253W, strain hxk2, active compounds read low 1.07 | locus YGR135W, strain pre9, active compounds read low 1.04 | locus YGR252W, strain gcn5, active compounds read low 1.17 | locus YHR013C, strain ard1, active compounds read low 1.05 | locus YHR027C, strain rpn1, active compounds read low 1.06 | locus YHR030C, strain SLT2, active compounds read low 1.02 | locus YHR079C, strain IRE1 (second series), active compounds read low 1.01 | locus YHR079C, strain IRE1, active compounds read low 1.04 | locus YHR094C, strain hxt1, active compounds read low 1.01 | locus YHR129C, strain ARP1, active compounds read low 1.02 | locus YHR142W, strain chs7, active compounds read low 1.06 | locus YHR200W, strain rpn10, active compounds read low 1.04 | locus YIL066C, strain RNR3, active compounds read low 1.02 | locus YIL073C, strain SPO22, active compounds read low 1.12 | locus YIL125W, strain kgd1, active compounds read low 1.01 | locus YIR030C, strain dcg1, active compounds read low 1.01 | locus YJL092W, strain hpr5, active compounds read low 1.04 | locus YJL095W, strain BCK1 (second series), active compounds read low 1.03 | locus YJL095W, strain BCK1, active compounds read low 1.08 and 1.04 | locus YJL115W, strain asf1, active compounds read low 1.04 | locus YJL129C, strain trk1, active compounds read low 1.08 | locus YJL134W, strain LCB3, active compounds read low 1.02 | locus YJL154C, strain vps35, active compounds read low 1.03 | locus YJL164C, strain tpk1, active compounds read low 1.04 | locus YJL166W, strain qcr8, active compounds read low 1.05 | locus YJL168C, strain set2, active compounds read low 1.02 | locus YJL187C, strain SWE1 (second series), active compounds read low 1.06 | locus YJL187C, strain SWE1, active compounds read low 1.05 | locus YJR043C, strain POL32, active compounds read low 1.04 | locus YJR066W, strain TOR1, active compounds read low 0.961 | locus YKL009W, strain mrt4, active compounds read low 1.01 | locus YKL068W, active compounds read low 1 | locus YKL085W, strain MDH1 (second series), active compounds read low 1 | locus YKL085W, strain MDH1, active compounds read low 1 | locus YKL160W, strain elf1, active compounds read low 1.02 | locus YKR001C, strain vps1, active compounds read low 1.1 | locus YKR026C, strain gcn3, active compounds read low 1.04 | locus YKR091W, strain srl3, active compounds read low 1.02 | locus YLL001W, strain dnm1, active compounds read low 1.01 | locus YLL026W, active compounds read low 1.04 | locus YLL041C, strain sdh2, active compounds read low 1.03 | locus YLR027C, strain aat2, active compounds read low 1.05 | locus YLR039C, strain RIC1, active compounds read low 1.2 | locus YLR058C, strain SHM2, active compounds read low 1.05 | locus YLR102C, strain apc9, active compounds read low 1.01 | locus YLR113W, strain HOG1, active compounds read low 1.03 | locus YLR221C, strain rsa3, active compounds read low 1.07 | locus YLR258W, strain gsy2, active compounds read low 1.05 | locus YLR262C, strain YPT6 (second series), active compounds read low 1.06 | locus YLR268W, strain sec22, active compounds read low 1.04 | locus YLR320W, strain mms22, active compounds read low 1.07 | locus YLR342W, strain FKS1 (second series), active compounds read low 1.09 | locus YLR342W, strain FKS1, active compounds read low 1.05 | locus YLR357W, strain rsc2, active compounds read low 1.07 | locus YLR370C, strain arc18, active compounds read low 1.04 | locus YLR371W, strain rom2, active compounds read low 0.999 | locus YLR384C, strain iki3, active compounds read low 1.05 | locus YLR418C, strain cdc73, active compounds read low 1.11 | locus YML016C, strain PPZ1, active compounds read low 1.01 | locus YML032C, strain rad52, active compounds read low 1.04 | locus YML120C, strain ndi1, active compounds read low 1.03 | locus YML124C, strain tub3, active compounds read low 0.999 | locus YMR058W, strain fet3, active compounds read low 1.05 | locus YMR078C, strain ctf18, active compounds read low 1.01 | locus YMR125W, strain sto1, active compounds read low 1.05 | locus YMR129W, active compounds read low 1.02 | locus YMR205C, strain PFK2, active compounds read low 1.06 | locus YMR223W, strain ubp8, active compounds read low 1.05 | locus YMR231W, strain pep5, active compounds read low 1.04 | locus YMR263W, strain SAP30, active compounds read low 1.02 | locus YMR307W, strain GAS1, active compounds read low 1.1 | locus YNL067W, strain RPL9B, active compounds read low 1.03 | locus YNL071W, strain lat1, active compounds read low 1.04 | locus YNL128W, strain TEP1, active compounds read low 1.04 | locus YNL153C, strain GIM3, active compounds read low 1.05 | locus YNL183C, strain NPR1, active compounds read low 0.975 | locus YNL209W, strain ssb2, active compounds read low 1.03 | locus YNL233W, strain BNI4, active compounds read low 1.07 | locus YNL248C, strain rpa49, active compounds read low 1.05 | locus YNL250W, strain rad50, active compounds read low 1.04 | locus YNL271C, strain bni1, active compounds read low 1.03 | locus YNL298W, strain CLA4, active compounds read low 1.01 | locus YNL307C, strain MCK1, active compounds read low 1.01 | locus YNL322C, strain KRE1 (second series), active compounds read low 1.04 | locus YNL322C, strain KRE1, active compounds read low 1.02 | locus YNR049C, strain mso1, active compounds read low 1.04 | locus YNR052C, strain pop2, active compounds read low 1.03 | locus YOL006C, strain TOP1, active compounds read low 1.19 | locus YOL012C, strain htz1 1 | locus YOL147C, strain pex11, active compounds read low 1.02 | locus YOR001W, strain rrp6, active compounds read low 1.08 | locus YOR061W, strain CKA2, active compounds read low 1.02 | locus YOR069W, strain VPS5, active compounds read low 1.02 | locus YOR070C, strain gyp1, active compounds read low 1.05 | locus YOR080W, strain dia2, active compounds read low 1.03 | locus YOR083W, strain WHI5, active compounds read low 1.03 | locus YOR106W, strain vam3, active compounds read low 1.04 | locus YOR136W, strain idh2, active compounds read low 1 | locus YOR144C, strain elg1, active compounds read low 1.01 | locus YOR184W, strain ser1, active compounds read low 1.05 | locus YOR231W, strain MKK1, active compounds read low 1.05 | locus YOR265W, strain rbl2, active compounds read low 1.04 | locus YOR270C, strain vph1, active compounds read low 1.14 | locus YOR290C, strain snf2, active compounds read low 1.04 | locus YOR316C, strain cot1, active compounds read low 1 | locus YPL051W, strain arl3, active compounds read low 1.05 | locus YPL055C, strain LGE1, active compounds read low 1.06 | locus YPL078C, strain atp4, active compounds read low 1.02 | locus YPL106C, strain sse1, active compounds read low 1.02 | locus YPL240C, strain hsp82, active compounds read low 1.03 | locus YPL256C, strain CLN2, active compounds read low 1.04 | locus YPR119W, strain clb2, active compounds read low 1.02 | locus YPR141C, strain kar3, active compounds read low 0.991 | locus YPR163C, strain tif3, active compounds read low 1.04 | locus YPR167C, strain met16, active compounds read low 1 | strain wtn01, active compounds read low 1.04
